According to PubChem BioAssay AID624330 (Southern Research Specialized Biocontainment Screening …, 2012):
Screen size: about 340,000 compounds; about 2,100 (0.62%) were called active.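 How the source made its calls: active means first-screen hits whose inhibition reached a set limit at any dose in the follow-up dose series; inconclusive means inhibition above the set first-screen limit but never retested; inactive means the rest.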 A selection follows. Results with a measured potency or affinity are listed apart.

molecular target: Rac GTPase-activating protein 1 (Homo sapiens) (UniProt Q9H0H5); assay: blockers of MgcRacGAP-driven Rac1 GTP hydrolysis – biochemical, ADP Hunter fluorescence, primary and confirmatory, confirmation (AID 624330); conditions: MgcRacGAP-stimulated Rac1 GTP hydrolysis, at 30 µM, stronger effect = higher value, GST-tagged Rac1 F28L mutant substrate;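 further: fluorescence reports GDP produced by GAP-driven GTP hydrolysis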
Sequence (Q9H0H5 whole entry, looked up): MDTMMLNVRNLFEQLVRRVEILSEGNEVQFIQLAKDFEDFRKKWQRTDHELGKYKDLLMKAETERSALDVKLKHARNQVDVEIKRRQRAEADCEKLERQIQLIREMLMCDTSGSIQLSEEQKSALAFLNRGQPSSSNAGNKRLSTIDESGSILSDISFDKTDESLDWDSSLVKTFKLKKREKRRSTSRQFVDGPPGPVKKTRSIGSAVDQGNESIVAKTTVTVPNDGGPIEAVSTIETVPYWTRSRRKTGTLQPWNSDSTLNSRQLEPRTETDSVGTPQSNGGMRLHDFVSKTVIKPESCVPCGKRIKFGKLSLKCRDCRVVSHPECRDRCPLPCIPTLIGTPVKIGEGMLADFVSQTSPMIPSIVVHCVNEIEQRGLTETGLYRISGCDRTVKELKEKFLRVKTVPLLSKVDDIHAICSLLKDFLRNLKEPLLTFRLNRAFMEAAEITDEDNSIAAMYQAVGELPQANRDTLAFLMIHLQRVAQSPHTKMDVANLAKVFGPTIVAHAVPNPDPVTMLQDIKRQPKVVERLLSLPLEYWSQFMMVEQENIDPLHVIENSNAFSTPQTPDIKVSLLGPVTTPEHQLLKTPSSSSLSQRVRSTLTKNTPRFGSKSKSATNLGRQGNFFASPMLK

inhibition, inactive:
CCC(C)(c1ccc(C=O)s1)c1ccc(C=O)s1 6.23%
Cc1ccc2c(CC(=O)NNC(=O)c3ccccc3)coc2c1 6.09%
Cc1ccc2c(CC(=O)NNC(=O)c3ccccc3O)coc2c1 -8.73%
COc1ccc2c(CC(=O)NNC(=O)c3cccs3)coc2c1 5.91%
Cc1ccc2c(CC(=O)NCc3cccs3)coc2c1 3.76%
CN(C)CC1(c2ccccc2)CCCC1 -6.5%
CC1CCCCN1C(=S)Nc1ccc(OC(F)F)cc1 (stereo not drawn) 2.05%
O=c1[nH]c2ccccc2cc1CN(Cc1ccco1)S(=O)(=O)c1ccccc1 5.99%
CC(C)(C)NC(=O)C(c1ccc(-c2ccccc2)cc1)N(C[C@H]1CC[C@@H]([C@@H]2CC[C@H](CO)O2)O1)C(=O)c1ccccc1F (stereo partly drawn) 3.69%
O=C(O)Cn1nc(-c2ccccc2)ccc1=O -3.67%
COc1ccc(-c2csc(/C(C#N)=C/Nc3ccc4c(c3)OCCO4)n2)cc1 2.83%
CCN(CC)CCOC(=O)c1ccc(N/C=C(/C#N)c2nc(-c3ccc(OC)cc3)cs2)cc1 10.3%
Cc1ccc(-c2csc(/C(C#N)=C/Nc3ccc4c(c3)OCCO4)n2)cc1 16.1%
CCN(CC)CCOC(=O)c1ccc(N/C=C(/C#N)c2nc(-c3cc4ccccc4oc3=O)cs2)cc1 26.6%
c1ccc(-c2ncc(CSc3nncn3-c3ccccc3)s2)cc1 1.96%
Cn1cc(SCC(=O)Nc2ccc3c(c2)OCO3)c2ccccc21 5.29%
O=C(NCc1ccccc1Cl)c1ccccc1CCc1ccccc1 6.88%
CCc1ccc(NC(=O)C2=CC=CN3CCS(=O)(=O)N=C23)cc1 7.78%
Cc1ccc(NC(=O)C2=CC=CN3CCS(=O)(=O)N=C23)cc1 2.18%
CN(C)C(=O)CCc1nc2sc3c(c2c(=O)[nH]1)CCCC3 18%
NC(=O)Cn1cc(/C=N\NS(=O)(=O)c2ccc(Cl)cc2)c2ccccc21 20%
COC(=O)c1ccc(NC(=S)N2CCN(Cc3ccc(Cl)cc3)CC2)cc1 -0.55%
CN1C(=O)/C(=C/c2coc3ccc(O)cc3c2=O)SC1=S 11.2%
O=C1NC(=S)S/C1=C\c1coc2ccc(O)cc2c1=O 7.3%
CSC1=NSC2=NC(=O)/C(=C/c3coc4ccc(O)cc4c3=O)C(=N)N12 14.1%
O=C1NN(c2ccccc2)C(=O)/C1=C\c1coc2ccc(O)cc2c1=O 23.8%
COc1ccc(CCNC(=O)c2cccc(S(=O)(=O)N3CCCCC3)c2)cc1 8.12%
C[C@H]1CN([C@@H](C)CO)C(=O)c2cccc(NC(=O)Nc3ccc(F)cc3)c2O[C@@H]1CN(C)Cc1ccc(C(=O)O)cc1 2.98%
O=C(NCc1ccccn1)C1Nc2ccc(C(F)(F)F)cc2C2C=CCC12 (stereo not drawn) 24.7%
O=c1cc(CNc2cc(Cl)ccc2Cl)nc2sccn12 2.5%
CCN(CC)C(=O)C(Sc1nnnn1-c1ccc(O)cc1)c1ccccc1 (stereo not drawn) 3.92%
Cc1c(Br)cnn1C(C)C(=O)N1CCN(c2ccc(F)cc2)CC1 (stereo not drawn) 3.49%
COc1cc(/C=C/C(=O)OCC(=O)Nc2ccc(Cl)cn2)ccc1O 21.2%
COc1cc(/C=C/C(=O)OCC(=O)Nc2cc(C)c(C)cc2[N+](=O)[O-])ccc1O 9.32%
O=C(/C=C/c1cccc(Cl)c1)OCc1cn2cc(Cl)ccc2n1 11.7%
O=C(COC(=O)/C=C/c1cccc(F)c1)Nc1ccccc1 -19.5%
COc1cccc(/C=C/C(=O)NCc2cn3cc(Cl)ccc3n2)c1 2.4%
COc1cc(NC(=O)COC(=O)/C=C/c2ccc(OC)c(OC)c2)cc(OC)c1 -0.81%
COc1cc(/C=C/C(=O)OCC(=O)Nc2ccc([N+](=O)[O-])cc2)ccc1O 4.8%
COc1cc(/C=C/C(=O)OCC(=O)Nc2ccccc2Sc2ccc(Cl)cc2)ccc1O 16.7%
CCOc1cc(CNCC2CCCO2)cc(Br)c1OCC(N)=O (stereo not drawn) 3.03%
CCn1ncc(CN2CCN(C(=O)Nc3ccccc3C(=O)OC)CC2)c1C 6.62%
O=C(Cn1ncn2c(cc3ccccc32)c1=O)NCCCc1ccccc1 1.38%
CC(C)(C)NC(=O)CN1C(=O)/C(=C/c2ccccc2)SC1=S 9.16%
CCC(Cc1ccccc1)NC(=O)CCc1ccccc1 (stereo not drawn) 7.57%
O=C(OCN1C(=O)C(=O)c2ccccc21)c1ccc(Cl)cc1 7.35%
CCCCn1c(N)c(N(Cc2ccccc2OC)C(=O)COc2ccc(F)cc2Cl)c(=O)[nH]c1=O 4.08%
CCOC(=O)C1=C(COC(=O)/C=C/c2ccc(OC)c(OC)c2)NC(=O)NC1C (stereo not drawn) -0.71%
CCOC(=O)C1=C(COC(=O)/C=C/c2ccc(OCC)c(OC)c2)NC(=O)NC1C (stereo not drawn) 9.47%
COc1ccc(-c2cc(C3CCN(Cc4cccc(C(F)(F)F)c4)CC3)[nH]n2)cc1 9.81%
CC(C)c1ccc2nc(NC(=O)C3CC3)sc2c1 9.94%
COc1ccccc1NC(=O)c1ccccc1S(=O)(=O)c1ccc([N+](=O)[O-])cc1 11.4%
c1ccc(Nc2cccc(Nc3ccccc3)n2)cc1 16.6%
c1ccc(Nc2ccccn2)cc1 1.32%
Cc1ccc(NC(=O)CSc2ccc3c(c2)OCCO3)c(O)c1 8.94%
CC(=O)c1ccc(N2CCN(C(=O)COc3ccc4c(c3)CCC4)CC2)cc1 5.57%
O=C(O)c1ccc2c(c1)S(=O)(=O)c1cc(N3CCN(c4cnccn4)CC3)ccc1C2=O 13.8%
O=C(Cn1[nH]c(=O)c2ccccc2c1=O)NC1CCN(Cc2ccccc2)CC1 5.55%
COc1cc(C)c(S(=O)(=O)N2CCCC2)cc1C(C)C 3.94%
COc1cc(C)c(-c2cc(C(=O)O)c(C)o2)cc1C(C)C 8.02%
Nc1ccc2c(=O)[nH][nH]c(=O)c2c1 3.77%
Nc1ccc2c(c1)[nH]c(=O)c1ccccc12 21.4%
C[C@H](CO)N1C[C@H](C)[C@@H](CN(C)S(=O)(=O)c2cccs2)Oc2ccc(NC(=O)NC3CCCCC3)cc2C1=O 3.35%
Cn1ccnc1Sc1nc2c(c(=O)n(C)c(=O)n2C)n1C 1.94%
COc1cc(C(=O)Nc2cccc(S(=O)(=O)N3CCCC3)c2)c([N+](=O)[O-])cc1OC 4.7%
S=c1[nH]nc2nnc3ccccc3n12 17.6%
Cn1c(=S)[nH]c2ccccc21 11.4%
COc1cc(NC(=O)c2cccc(F)c2)cc(OC)c1OC 8.45%
C=CCn1c2ccccc2c2n[nH]c(=S)nc21 3.05%
COCCNC(=O)c1c[nH]c2ccc(S(=O)(=O)N3CCC4(CC3)OCCO4)cc2c1=O 10.7%
N#Cc1ccccc1N=C1CCCN1Cc1ccccc1 16.7%
Cc1ccc(N=C2CCCCCN2C)c(C#N)c1 3.58%
CCc1ccc(OCC(O)Cn2c(N3CCCCC3)nc3c2c(=O)[nH]c(=O)n3C)cc1 (stereo not drawn) -4.27%
O=C(Nc1ccccc1Cl)OCC#CCOC(=O)Nc1ccccc1Cl 11%
O=C(Nc1ccccc1Cl)Oc1ccc(Cl)cc1Cl 9.61%
C[C@@H]1CN([C@@H](C)CO)C(=O)CCCn2nncc2CO[C@H]1CN(C)C(=O)Nc1ccc(N2CCCCC2)cc1 11.5%
O=C(CCN1C(=O)/C(=C/c2ccccc2Cl)SC1=S)NN1CCOCC1 4.7%
Cn1nccc1NC(=O)Nc1cccc(Cl)c1Cl 2.52%
CC(C)(C)c1nnc(N/N=C/c2ccccc2)n(N)c1=O 8.65%
CC(C)(C)c1nnc(N/N=C/c2ccc(Br)cc2)n(N)c1=O 9.58%
CCOc1ccc(NC(=O)CN(C)C(=O)c2cn(-c3ccc(F)cc3)nc2-c2cccc(OC)c2)cc1OCC 0.09%
CC(OC(=O)/C=C/c1ccccc1)C(=O)Nc1ccc2c(c1)OCCO2 (stereo not drawn) 9.16%
O=C(NCCc1nc2ccccc2[nH]1)Nc1ccccc1 8.22%
COc1ccc(NC(=O)c2cc(OC)c(OC)c(OC)c2)cn1 7.64%
NS(=O)(=O)c1cccc(NC(=O)c2cccc(-c3ccc(O)cc3)c2)c1 12.5%
COc1cccc(C(=O)Nc2cccc(NC(C)=O)c2)c1 10.6%
COc1ccc(NC(=O)c2cccc(Oc3ccccc3)c2)cn1 4.7%
CCOc1ccc(N(C(C)C(=O)Nc2ccc(OC)cc2)S(C)(=O)=O)cc1 (stereo not drawn) 9.57%
Cc1ccc(NC(=O)COC(=O)c2cc(Cl)ccc2[N+](=O)[O-])cc1 9%
O=C1c2c(O)cc(O)cc2O[C@H](c2ccc(O)c(O)c2)[C@H]1O 13.3%
O=C(c1c(O)cc(O)cc1O)C1c2c(cc(O)c3c2O[C@H](c2ccc(O)cc2)[C@@H](O)C3)OC1c1ccc(O)cc1 (stereo partly drawn) 12.8%
COc1cc2c3c([nH]c2cc1F)C(=O)NCC3 9.04%
O=[N+]([O-])c1cccc(CSc2nc3ccccc3[nH]2)c1 3.52%
